According to PubChem BioAssay (NCI):
This is part of a sample that, as a whole, favours compounds with a hit. Of some 83,000 tested, about 20% had one in any assay.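 Testing used 96-well plates and a 48-hour single-concentration exposure. Example: -40 means 40% of the starting cells died.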 Active and inactive are the calls of the source.

Each compound was assayed on NCI-H23 lung (assay: NCI-60 one-dose screen, 48 h (100 = growth as untreated, 0 = no growth, -100 = all killed)). Conditions: 10 µM unless noted.
Protocol: Growth inhibition of the NCI-H23 human Non-Small Cell Lung tumor cell line is measured as a screen for anti-cancer activity. Cells are grown in 96 well plates and exposed to the test compound for 48 hours. Compounds are tested at a single concentration, which is 10^-5 M for most compounds. The reported endpoint is percent growth (GI% or GIPRCNT), where numbers from 0 - 100% represent growth inhibition, and numbers from -100% - 0 represent cell death. For example, a value of 40 represents 60% growth inhibition. A value of 0 means no net growth occurred over the course of the experiment. A value of -40 indicates 40% of cells at the beginning of the experiment died by the end of the experiment. A value of -100 means all cells are dead at the end of the experiment.
NCI-60 Human Tumor Cell Lines Screen was performed using the standard one-dose NCI protocol, which is described in more detail at https://dtp.cancer.gov/discovery_development/nci-60/default.htm.
Compounds with GIPRCNT values below 10 were considered active. Activity score was based on GIPRCNT using the following formula: […]
Score is 0 for GIPRCNT values of 100 or above, 50 for GIPRCNT values of 0, and 100 for GIPRCNT values of -100.
For `CCOC(=O)c1c(C)[nH]c(C)c1C=O`, the growth was 98.8% (inactive). `O=C(O)c1ccccc1Cc1ccc2c(c1)CCCC2` was tested, and the growth was 100% (inactive). In the case of `CN(C)Cc1ccccn1`, the growth was 101% (inactive). `COc1ccc(C(=O)/C(=N/Nc2ccccc2)c2ccc(OC)cc2)cc1` was tested, and the growth was 89% (inactive). For `c1ccc2[nH]c(Cc3nc4ccccc4[nH]3)nc2c1`, the growth was 107% (inactive). `O=C(Nc1ccccc1)c1ccco1` was tested, and the growth was 96.2% (inactive). `CC12CCC3c4ccc(O)cc4CCC3C1CCC2=O` (stereo not given) was tested, and the growth was 104% (inactive). In the case of `NCC(O)C(O)C(O)C(O)CO` (stereo not given), the growth was 98.2% (inactive). `CSc1nsc(N)n1` was tested, and the growth was 97.9% (inactive). In the case of `CCOC(=O)CNC(=O)Sc1ccc(C(C)(C)C)cc1`, the growth was 98.1% (inactive). `CCOC(=O)c1c[nH][nH]c1=O` was tested, and the growth was 93.4% (inactive). `Cn1c(=O)c2[nH]c(CC(=O)O)nc2n(C)c1=O` was tested, and the growth was 100% (inactive). For `COC(c1ccc2c(c1)OCO2)C(C)Br` (stereo not given), the growth was 95.2% (inactive). In the case of `O=C(Oc1ccccc1Cl)c1ccc(Cl)cc1Cl`, the growth was 101% (inactive). With `OCCNc1ccccc1` the growth was 95.6% (inactive). In the case of `O=S(Cc1ccccc1)/C(=C/NC(=S)Nc1cc(Cl)ccc1Cl)c1ccccc1` (stereo not given), the growth was 97.1% (inactive). With `C=C1C(=O)C2CCC1C2` (stereo not given) the growth was 107% (inactive). With `Cc1[nH]nc(C(N)=O)c1[N+](=O)[O-]` the growth was 89.2% (inactive). For `COc1ccc(C(=O)C(=O)c2ccccc2)cc1`, the growth was 94% (inactive). In the case of `COc1ccc2c(Cl)cc(NC(=O)Nc3c(C)cccc3C)nc2c1`, the growth was 96.9% (inactive). In the case of `Nc1ccc2c(c1)Cc1cc(N)c(N)cc1-2`, the growth was 86.2% (inactive). `Nc1nnc2cc(F)ccc2n1` was tested, and the growth was 90.6% (inactive). `N#C/C(=C\NC(=S)N=Nc1c(O)[nH]c2ccccc12)c1nc2ccccc2s1` was tested, and the growth was 94.7% (inactive). With `CN(C)c1ccc2nc3ccc(=[N+](C)C)cc-3oc2c1` the growth was 9.83% (active). With `CC(C)Sc1ncnc2nc[nH]c12` the growth was 114% (inactive). For `CC(=O)OC(C)c1cccc(C#N)c1` (stereo not given), the growth was 103% (inactive). In the case of `CC(C)c1ccccc1NC(=O)N1CCC(C(C)C)CC1`, the growth was 107% (inactive). With `CCOc1ccncc1[N+](=O)[O-]` the growth was 106% (inactive). `CC(=O)N=c1ccc2nc3c(cc(N)c4ccccc43)oc-2c1` was tested, and the growth was -27.8% (active). For `CC(C)=CCC[C@@H](C)[C@H]1CC[C@@]2(C)C3=C(CC[C@]12C)[C@@]1(C)CC[C@H](O)C(C)(C)[C@@H]1CC3`, the growth was 113% (inactive). With `C[C@H](CCC[C@H](C)OS(=O)(=O)c1ccccc1)OS(=O)(=O)c1ccccc1` the growth was 107% (inactive). With `CCOC(=O)/C(C)=C\c1ccc(OC)c(OC)c1` the growth was 98.1% (inactive). With `Nc1cc(F)ccc1[N+](=O)[O-]` the growth was 103% (inactive). With `CC(=O)c1cccc(O)c1` the growth was 96.6% (inactive). With `COc1ccc(C2CCCCC2=O)cc1` (stereo not given) the growth was 108% (inactive). For `CCCC1OC(c2ccco2)OCC1CC` (stereo not given), the growth was 96.8% (inactive). With `CC1(C)OC2C(CO)OC(n3ccc(=O)[nH]c3=O)C2O1` (stereo not given) the growth was 102% (inactive). For `O=C(Nc1cccc(Cl)c1)c1ccc(Cl)cc1Cl`, the growth was 99.4% (inactive). `O=C(OCc1ccccc1)n1nnc2ccccc21` was tested, and the growth was 115% (inactive). In the case of `Nc1nc(Cl)cc(Cl)n1`, the growth was 95.9% (inactive).
